# An excerpt weighted towards active compounds, which were near 1.5% of everything screened.
# SKBR3 24h inh – SK-BR-3 proliferation inhibitors, primary screen, cell-based, human, 24 h; SK-BR-3 viability, CellTiter-Glo ATP luminescence; active compounds read low; viability, % at 10 µM; 41,000 compounds, 0.47% hits; AID 847, 2007;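 active means viability at or below the median of all test compounds minus 3 SD, in both replicates if run twice, cut at about 45% in these data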;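 further: 100% = median untreated cell wells and 0% = median positive control drug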
# HER2 expr 66K – inhibitors of Her2 protein expression, primary screen, SKBR-3 cells, AlphaScreen, 66K library. Receptor tyrosine-protein kinase erbB-2 (Homo sapiens), P04626. SKBR-3 HER2 protein level, 18-24 h; active compounds read low. AID 645, 2007. 65,000 compounds, 0.69% hits. HER2 level % of control, % at 10 µM;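 active means HER2 level under 5% of the carrier-only control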;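 further: 100% = DMSO carrier and 0% = 500 nM PU-H71 HSP90 inhibitor; lower value means stronger loss of Her2 protein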
# Hsp90 inh – tumor Hsp90 inhibitors, primary screen, cell lysate, fluorescence polarization, NCI-N417 lysate; Cy3B-geldanamycin FP displacement; AID 429, 2006; Heat shock protein HSP 90-alpha (Homo sapiens), P07900; 64,000 compounds, 0.35% hits; inhibition, % at 30 µM;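 active means inhibition above 50%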;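 further: 0% = tracer plus lysate wells and 100% = tracer alone without lysate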
# Cdc25B inh – inhibitors of Cdc25B phosphatase catalytic domain, primary screen, biochemical, OMFP fluorescence. recombinant Cdc25B, OMFP fluorescence Ex485/Em525. inhibition, %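 (compounds tested at 10 µM final in the well)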. 65,000 compounds, 0.1% hits. AID 368, 2006; in the data active means inhibition above about 50%
# DUSP1 inh – MKP-1 phosphatase inhibitors, primary screen, biochemical, in vitro; AID 374, 2006; Dual specificity protein phosphatase 1 (Homo sapiens), P28562; 65,000 compounds, 0.15% hits; recombinant MKP-1, OMFP hydrolysis fluorescence; inhibition, %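 (compounds tested at a single concentration somewhere between 10 and 100 µM)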;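 active means inhibition above about 50%, limit read from the data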;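 further: 0% = DMSO max control wells and 100% = wells with enzyme stopped by NaOH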
# Target sequence (P28562 whole entry, looked up): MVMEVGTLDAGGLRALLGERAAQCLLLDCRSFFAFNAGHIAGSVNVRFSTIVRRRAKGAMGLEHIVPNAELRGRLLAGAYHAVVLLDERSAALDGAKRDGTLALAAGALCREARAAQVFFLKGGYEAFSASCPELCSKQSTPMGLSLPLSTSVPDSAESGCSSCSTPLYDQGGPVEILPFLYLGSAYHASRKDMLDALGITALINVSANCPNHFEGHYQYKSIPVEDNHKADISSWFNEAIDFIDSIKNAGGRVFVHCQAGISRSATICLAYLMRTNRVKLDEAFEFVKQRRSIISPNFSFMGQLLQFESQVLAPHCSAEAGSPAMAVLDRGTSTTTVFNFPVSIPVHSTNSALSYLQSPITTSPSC
# Redox H2O2 0p5DTT – redox cycling H2O2 generation, 0.5 mM DTT, dose response, artefact control, biochemical, Cdc25B catalytic domain; EC50, µM; shares compounds with Cdc25B inh; 30 compounds, 50% hits; AID 682, 2007; cell-free redox cycling H2O2 generation; in the data active means EC50 below about 30 µM
# Redox H2O2 1DTT – redox cycling H2O2 generation, 1 mM DTT, dose response, artefact control, biochemical, 1.0 mM DTT, Cdc25B catalytic domain; 30 tested, under 10 active; shares compounds with Cdc25B inh; EC50, µM; cell-free redox cycling H2O2 generation; in the data active means EC50 below about 50 µM
# Redox H2O2 – redox cycling hydrogen peroxide production, dose response, artefact control, biochemical, probe assessment | shares compounds with DUSP1 inh | Redox cycling H2O2 generation, DTT, phenol red/HRP | EC50, µM | 60 tested, under 10 active; call rule not given here
# Numbers without * were called inactive; i = inactive; nt = no result shown.
SMILES,SKBR3 24h inh,HER2 expr 66K,Hsp90 inh,Cdc25B inh,DUSP1 inh,Redox H2O2,others
Nc1cccc2cnccc12,106.1,97.8,63.3*,81.3*,6.4,nt,Redox H2O2 0p5DTT=>50;Redox H2O2 1DTT=>50
COc1ccc(-c2cc3nc(C4CCN(C(=O)OC(C)(C)C)CC4)c(C(=O)O)cn3n2)cc1,nt,69.0,-0.1,-4.2,64.6*,>50,
CCOc1ccc(NC(=O)C2CC(=O)N(CC)C(=Nc3ccc4c(c3)OCO4)S2)cc1 (stereo unspecified),nt,49.8,0.7,-15.8,2.2,nt,
CC1CCN(C(=O)CSc2ccc3nnc(-c4ccccc4)n3n2)CC1,nt,100.2,-2.1,-13.3,14.3,nt,
Cc1ccc(-c2ccc(=O)n(CCC(=O)NCc3ccccn3)n2)cc1,81.5,80.3,0.2,23.8,-1.0,nt,
COc1cc(N)c2ncccc2c1,nt,nt,17.5,nt,nt,nt,
COc1ccc2nc(NC(=O)CCc3nc(-c4ccccc4F)no3)sc2c1,90.4,95.2,1.6,-3.9,27.5,nt,
CCOc1cc(/C=C(/C#N)c2ccc(F)cc2)ccc1OCc1ccc(C(=O)O)o1,91.1,80.9,-8.9,-4.0,53.8*,>50,
Cc1ccc(C)n1-c1cccc(C(=O)O)c1,98.9,75.0,-0.4,21.0,50.2*,>50,
COC(=O)c1ccccc1NC(=O)CN1C(=O)C2CCCN2c2ncc(Cl)cc21 (stereo unspecified),nt,121.5,-19.1,4.7,50.2*,>50,
COc1ccc2noc3c2c1C(=O)c1ccccc1-3,nt,65.3,38.8,96.6*,79.2*,>50,Redox H2O2 0p5DTT=26.8*;Redox H2O2 1DTT=>50
COc1cccc(CN2CCN(CC(=O)Nc3ccccc3Cl)CC2)c1,nt,95.8,-0.8,-10.1,1.3,nt,
Cc1ccc(/C=C/C2=Cc3c(sc(NC(=O)CSc4n[nH]c(N)n4)c3C#N)C(C)(C)C2)o1,nt,-1.5*,-20.6,33.7,68.7*,>50,
O=C1C(C2=C(O)c3ccccc3C2=O)=Nc2ccccc21,nt,-16.2*,57.5*,23.3,91.2*,>50,
COc1ccc2nc(C)cc(NN=Cc3cccnc3)c2c1,nt,nt,0.8,nt,nt,nt,
COCCn1c(=NC(=O)CSCC(=O)Nc2cc(C)on2)sc2cc(C(=O)OC)ccc21,nt,86.2,-0.1,-3.2,15.2,nt,
[O-]/[N+](=C/c1ccc(F)cc1)c1ccccc1,148.6,78.3,5.8,47.7,82.1*,>50,
Nc1ncnc2c1ncn2[C@@H]1O[C@H](COP(=O)(O)OP(=O)(O)OP(=O)(O)OP(=O)(O)OC[C@@H]2O[C@H](n3cnc4c(N)ncnc43)C(O)[C@@H]2O)[C@H](O)C1O (stereo partly specified),nt,nt,10.6,nt,nt,nt,
Cc1ccc(S(=O)(=O)NC2(C(F)(F)F)C(=O)Nc3c2c(=O)n(C)c(=O)n3C)cc1 (stereo unspecified),79.9,78.5,-0.5,-7.2,-1.0,nt,
Cc1c(N=c2c(=O)c3ccccc3c2=O)c(=O)n(-c2ccccc2)n1C,86.4,69.2,80.0*,98.4*,88.2*,>50,Redox H2O2 0p5DTT=13.2*;Redox H2O2 1DTT=41.4*
O=C(Nc1ccccc1)c1ccc2nc(-c3ccco3)c(-c3ccco3)nc2c1,63.5,89.9,-20.1,44.7,59.3*,>50,
CC(=O)Nc1cc(OC(C)=O)c2nonc2c1OC(C)=O,2.2*,-6.9*,91.1*,100.4*,-17.0,nt,Redox H2O2 0p5DTT=3.89*;Redox H2O2 1DTT=13.6*
COc1ccccc1N1CCN(CCN(C(=O)c2ccc(I)cc2)c2ccccn2)CC1,nt,nt,0.5,nt,nt,nt,
Cc1ccc(-c2csc(NC(=O)c3ccno3)n2)cc1,nt,52.5,-12.9,23.5,53.1*,>50,
Cc1ccc2c(c1)C1C=CCC1C(C(=O)O)N2 (stereo unspecified),71.7,69.0,-24.6,51.4*,20.0,nt,Redox H2O2 0p5DTT=>50;Redox H2O2 1DTT=>50
SMILES,SKBR3 24h inh,HER2 expr 66K,Hsp90 inh,Cdc25B inh,DUSP1 inh,Redox H2O2,others
O=C1CC(NCc2ccccc2F)C(=O)N1c1ccccc1 (stereo unspecified),39.2*,97.5,-0.3,-10.9,-16.8,nt,
[O-]/[N+](=C\c1ccc(OC(F)F)cc1)c1ccccc1,108.3,89.5,1.6,72.8*,64.9*,>50,Redox H2O2 0p5DTT=>50;Redox H2O2 1DTT=>50
O=C(NC1CCCc2ccccc21)C1CCN(c2c(N3CCCC3)c(=O)c2=O)CC1 (stereo unspecified),nt,82.0,-3.9,-12.5,3.9,nt,
COc1ccccc1N1CCN(CC(=O)c2c(C)[nH]c3ccccc23)CC1,80.1,103.1,-4.2,3.4,-7.8,nt,
N#Cc1cccc2cnccc12,91.1,69.2,2.6,6.1,3.9,nt,
O=C1CCCC(O)=C1C=Nc1ccc(O)cc1,nt,124.2,2.2,0.5,10.1,nt,
N=c1nc(SCCC(=O)O)ss1,104.6,88.7,-1.9,-7.9,1.0,nt,
Cc1ccc(C(=O)O[C@H](C(=O)O)[C@H](OC(=O)c2ccc(C)cc2)C(=O)O)cc1 (tested in a mixture with another compound),nt,nt,-0.7,nt,nt,nt,
N=c1ccn2c(n1)OC1[C@@H](O)[C@@H](CO)O[C@H]12 (stereo partly specified),nt,nt,-3.6,nt,nt,nt,
Cc1cccc(N2CCN(C(=O)Cc3c(C(=O)O)[nH]c4ccc(Cl)cc34)CC2)c1C,88.8,105.2,-3.8,1.5,52.6*,>50,
O=c1nc(-c2ccccc2)n(-c2ccccc2)c2ncccc12,nt,129.8,-1.2,9.1,20.0,nt,
COCc1cc(C)n(CC(=O)NC(C)c2ccccc2)c(=O)c1C#N (stereo unspecified),105.4,132.5,1.5,0.9,-5.4,nt,
CC(=O)c1c(C)oc(C)c1CSCc1ccc(C(=O)O)o1,99.2,85.3,-4.0,1.8,17.7,nt,
CCOC(=O)C1=C(C)N=c2s/c(=C\c3ccncc3)c(=O)n2C1c1ccc2c(c1)OCO2 (stereo unspecified),65.0,-75.3*,nt,-18.9,38.9,nt,
O=C1Nc2ccccc2SC(c2ccccc2)C1O (stereo unspecified),nt,122.9,-0.1,20.8,57.8*,>50,
Cc1nc2nc(-c3cccnc3)nn2c(C)c1Cl,88.8,77.9,-3.0,1.8,-8.0,nt,
[O-]/[N+](=C\c1ccncc1)c1ccccc1,nt,93.7,26.1,63.9*,64.0*,i,Redox H2O2 0p5DTT=>50;Redox H2O2 1DTT=>50
COC(=O)[C@@H](NC(=O)Nc1ccccc1F)C(C)C,99.3,88.7,1.7,7.2,-19.4,nt,
N#Cc1c(NC(=O)c2ccc(Br)o2)n(-c2ccccc2)c2nc3ccccc3nc12,76.5,56.9,43.9,8.4,22.7,>50,
O=C1c2ccccc2-c2onc3ccc(NCCCn4ccnc4)c1c23,82.3,87.2,139.9*,6.3,25.4,>50,
COc1cccc2c1NC(C(=O)O)C1CC=CC21 (stereo unspecified),nt,118.6,-26.3,50.9*,42.2,nt,Redox H2O2 0p5DTT=>50;Redox H2O2 1DTT=>50
